Screening data (PubChem BioAssay)
TR-FRET SRC-2 ct: counter-screen for PPARgamma SRC-2 recruitment agonists: TR-FRET artefact. hits give high values. TR-FRET ratio at 8 µM. 200,000 compounds, 0.4% hits; in the data active = TR-FRET ratio above about 2000
SRC3 TRFRET art: TR-FRET artefact, counter-screen to PPARgamma/SRC-3 agonist assay; PPARgamma/SRC-3 format; hits give high values; AID 1048; 99,000 compounds, 0.39% hits; TR-FRET ratio at 8 µM; in the data active = TR-FRET ratio above about 2000
PPARg SRC3 recr: promotes SRC-3 coactivator recruitment by human PPARgamma; 200,000 compounds, 0.26% hits; AID 731; activation, % at 8 µM; biochemical PPARgamma/SRC-3 coactivator recruitment assay; in the data active = activation above about 23%;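 note: 0% = DMSO and 100% = reference agonist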
PPARg SRC-1 ag: PPARgamma-driven SRC-1 recruitment agonism | 200,000 compounds, 0.41% hits | PPARgamma-SRC-1 coactivator recruitment biochemical assay | activation, % at 8 µM; in the data active = activation above about 19%;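 note: 0% = DMSO and 100% = reference agonist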
SRC1 TRFRET art: TR-FRET artefact, counter-screen to PPARgamma/SRC-1 agonist assay | TR-FRET detection artefact counter-screen, emission ratio; hits give high values | AID 1051 | 99,000 compounds, 0.34% hits | TR-FRET ratio at 8 µM; in the data active = TR-FRET ratio above about 2300
PPARg SRC2 recr: promotes SRC-2 coactivator recruitment by human PPARgamma; P37231; PPARgamma LBD-SRC-2 recruitment, biochemical; activation, % at 8 µM; 200,000 compounds, 0.34% hits;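 note: 0% = vehicle and 100% = reference agonist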
PPARg SRC2 ag: confirmation of agonists of SRC-2 recruitment by human PPARgamma; shares compounds with PPARg SRC3 recr; biochemical SRC-2 recruitment by PPARgamma; activation, % at 8 µM; 790 compounds, 52% hits;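 note: 0% = vehicle alone and 100% = reference agonist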
PPARg SRC1 conf: confirmation of agonists of SRC-1 recruitment by human PPARgamma; shares compounds with PPARg SRC3 recr; PPARgamma–SRC-1 coactivator recruitment biochemical assay; activation, % at 8 µM; 790 compounds, 43% hits; AID 1300; in the data active = activation above about 20%;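 note: 0% = vehicle wells and 100% = reference agonist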
PPARg SRC3 ag: confirmation of agonists of SRC-3 recruitment by human PPARgamma. 790 compounds, 29% hits. shares compounds with PPARg SRC3 recr. activation, % at 8 µM. AID 1301. biochemical PPARgamma-SRC-3 coactivator recruitment, agonist mode; in the data active = activation above about 24%;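 note: 0% = vehicle wells and 100% = reference agonist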
* hit, by the source's call; / = no result given. Compounds with a hit are over-represented: about 0.9% of the library has one in this group of screens. Cut-off read from the data, not from the text of the source, unless noted: active = activation above about 22%; inactive = the rest.

SMILES | TR-FRET SRC-2 ct | SRC3 TRFRET art | PPARg SRC3 recr | PPARg SRC-1 ag | SRC1 TRFRET art | PPARg SRC2 recr | PPARg SRC2 ag | PPARg SRC1 conf | PPARg SRC3 ag
COc1cccc(CC2(CO)CCCN(Cc3cc4ccccc4[nH]3)C2)c1 (configuration not stated) | 1600 | 1559 | -1 | -1 | 1503 | 2 | / | / | /
N#Cc1cc2c(nc1SCc1cccc(Cl)c1)CCCCC2 | 1696 | / | -2 | 18 | / | 17 | / | / | /
CCOC(=O)C1=C(C)N(C)C(C)=C(C(=O)OCC)C1c1ccsc1 | 1546 | 1724 | 2 | -3 | 1778 | -1 | / | / | /
CN1CCc2c(sc3c2C(=O)NC(c2cccs2)N3)C1 (configuration not stated) | 1555 | / | 0 | 6 | / | 9 | / | / | /
CCN(CC)c1ccc(C=Nc2ccc(N(C)C)cc2)c(O)c1 | 2498* | / | 98* | 24* | / | 78* | 6 | 5 | 7
Cc1ccc(OCCn2c(=O)n(C)c3ccccc32)cc1 | 1577 | 1367 | -6 | -7 | 1678 | -14 | / | / | /
COc1ccc(-c2ccc(C#N)c(SCC(=O)Nc3sc4c(c3C#N)CCC4)n2)cc1OC | 1523 | / | 2 | 11 | / | 7 | / | / | /
Cc1cc(=O)[nH]c(SCC(=O)Nc2ccc(S(=O)(=O)N3CCCCC3)cc2)n1 | 1360 | / | -13 | -3 | / | 6 | / | / | /
Fc1cccc(NC(=S)NNc2c3ccccc3nc3ccccc23)c1 | 2526* | 2517* | 21 | 45* | 3530* | 53* | 3 | 4 | 1
O=C(Nc1nc(=O)c2ccccc2s1)c1ccc(Cl)cc1 | 1596 | / | 16 | 20* | / | 6 | 11 | 11 | 8
Cn1c(=O)cc(SCC(=O)NCCN2CCN(c3ccccc3F)CC2)c2cc(Cl)ccc21 | 3707* | / | 92* | 82* | / | 107* | 59* | 39* | 42*
COC(=O)CSc1ncnc2c1sc1nc3c(cc12)COC(C)(C)C3 | 1748 | 1809 | 12 | 13 | 2109 | 24* | 17 | 15 | 12
COC(=O)c1[nH]c2ccc(Br)cc2c1NC(=O)CN1CCCc2ccccc21 | 2282* | / | 50* | 32* | / | 42* | 16 | 10 | 7
CNC(=S)N1N=C(c2ccc(Br)cc2)CC1c1ccc(OC)cc1 (configuration not stated) | 2412* | 2788* | 21 | 23* | 2835* | 18 | 37* | 30* | 21
CCN(CC)CCNC(=O)CSc1c2c(nc3cc(Cl)ccc13)CCCC2 | 2230* | 2600* | 25* | 23* | 3055* | 47* | 33* | 22* | 22
COc1ccc(-n2c(=O)c3c4c(sc3n3c(=S)[nH]nc23)CCCC4)cc1 | 1540 | 1362 | -5 | 0 | 2009 | -9 | / | / | /
CS(=O)(=O)c1nc(-c2ccc(Br)cc2)cc(-c2ccccc2)c1C#N | 2843* | / | 111* | 53* | / | 7 | 66* | 49* | 39*
Cc1cc(N2C(=O)C(O)=C(C(=O)c3cccs3)C2c2cccc(O)c2)no1 (configuration not stated) | 1443 | / | -4 | -2 | / | 6 | / | / | /
COc1cc(NC(=S)NN2CCN(C)CC2)cc(OC)c1OC | 1455 | 1646 | 0 | 1 | 1810 | -7 | / | / | /
N#Cc1ccccc1CSc1ccc(-c2nc3ccccc3[nH]2)cn1 | 1850 | / | 26* | 22* | / | 33* | 35* | 23* | 22
Cc1nc2ccc3nc(NC(=O)c4ccc5c(c4)OCCO5)sc3c2s1 | 2067* | / | 157* | 117* | / | 17 | 92* | 71* | 58*
O=C(Cc1cccs1)Nc1ccc(-c2nnc(-c3ccco3)o2)cc1 | 1464 | 1376 | -1 | 1 | 1636 | 2 | / | / | /
O=C(Nc1cccnc1)c1sc(Nc2ccccc2)nc1-c1ccccc1 | 2618* | 3330* | 42* | 48* | 3708* | 55* | 79* | 59* | 54*
CN(C)c1ccc(NC(=O)CSc2nc(N)c(C(=O)Nc3ccc(N(C)C)cc3)s2)cc1 | 1835 | / | 20 | 13 | / | 24* | 7 | 11 | 5
CCOC(=O)C1=C(C)OC(N)=C(C#N)C1c1cc(C)sc1C (configuration not stated) | 1603 | / | -6 | -6 | / | 4 | / | / | /
